hcDAF12 agonist = activators of H. contortus DAF-12 nuclear receptor; HEK293 hcDAF-12 lit1-tk-luc reporter, luminescence; 0% DMSO, 100% Δ7-dafachronic acid; activation, % at 6.8 µM; hit rate 1.4% among 370,000;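 active = activation above the mean of all tested compounds plus 3 SD, cut at about 5.5% in these data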
DAX1 inh-1 = blocks DAX1 repression of SF-1 activated StAR promoter | HEK293T StAR-luciferase reporter, SF-1/DAX-1 repression relief | hit rate 1.1% among 370,000 | AID 652010 | inhibition, % at 6.8 µM;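 active = inhibition above the mean over all tested compounds plus 3 SD, cut at about 3.6% in these data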;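 also: higher inhibition means more luminescence from relief of DAX-1 repression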
Wee1 stabilizer = human Wee1 degradation inhibition, primary screen. HeLa Luc-Wee1K328M stability, luciferase luminescence; 100% = proteasome inhibitor MG132 effect. hit rate 1.2% among 220,000. reporter increase, % at 5 µM. P30291;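 active = activation above the mean of all tested compounds plus 3 SD, set per screening run, cut at about 8.8% in these data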;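 also: cells exposed to compound for 20 h before luminescence read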
hgDAF-12 ag = activates the H. glycines DAF-12 receptor ligand-binding domain. HEK293 GAL4-hgDAF12 UAS-luciferase reporter, agonist luminescence; normalized to butyrate control. activation, % at 6.8 µM. hit rate 1.8% among 370,000;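 active = activation above a cutoff set at the mean of all screened compounds plus 3 SD, cut at about 10% in these data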
ssDAF12 agonist = S. stercoralis DAF-12 activation, primary screen; HEK293 ssDAF-12/GRIP1 lit1-tk-luc reporter, luminescence; % of 3 µM dafachronic acid response; activation, % at 6.8 µM; hit rate 1% among 370,000; AID 652126;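 active = activation above the mean over all tested compounds plus 3 SD, cut at about 0.9% in these data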
DAX1 inh-2 = NR0B1 (DAX1) inhibition; HEK293 Gal4-DAX1 luciferase reporter, luminescence; inhibition, % at 6.75 µM; hit rate 0.99% among 340,000;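 active = inhibition above the mean over all tested compounds plus 3 SD, cut at about 4.2% in these data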;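 also: inhibition shows as a rise in luminescence from relieved DAX1 repression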
Target sequence (P51843 207-470 limits assumed): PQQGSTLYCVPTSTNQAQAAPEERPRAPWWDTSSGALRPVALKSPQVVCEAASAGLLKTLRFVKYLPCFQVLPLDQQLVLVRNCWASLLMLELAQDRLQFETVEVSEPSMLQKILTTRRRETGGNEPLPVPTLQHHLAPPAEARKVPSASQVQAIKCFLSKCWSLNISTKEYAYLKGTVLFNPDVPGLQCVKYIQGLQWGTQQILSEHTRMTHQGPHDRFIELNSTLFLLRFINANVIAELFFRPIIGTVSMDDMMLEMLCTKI
DAX1 inh confirm = confirmation of human DAX1 (NR0B1) inhibitors. shares compounds with DAX1 inh-1. HEK293T StAR-promoter luciferase reporter, SF-1/DAX-1 repression. inhibition, % at 6.8 µM. hit rate 87% among 2,400. AID 652134;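 active = inhibition above the average of every tested compound plus 3 SD, cut at about 3.8% in these data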;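 also: active compounds raise luminescence by relieving repression of the StAR reporter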
SF1 AF2mut Luc = counter-screen for DAX1 inhibitors: nonselective inhibitors with SF-1 AF2 mutant. shares compounds with DAX1 inh-1. HEK293 StAR-luciferase, luminescence. inhibition, % at 6.8 µM. hit rate 78% among 2,400. AID 652136;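 active = inhibition above the mean of all tested compounds plus 3 SD, cut at about 3% in these data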
LXR ag = counter-screen for hcDAF-12 agonists: agonists of human LXR-beta | shares compounds with hcDAF12 agonist | HEK293 Gal4-LXR tk-luc reporter, luminescence, 24 h; normalized: DMSO 0%, positive control 100% | activation, % at 6.8 µM | 3,400 tested, under 10 active;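 active = mean percent activation of the reporter above a cutoff set as the average over tested compounds plus their standard deviation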
Target sequence (P55055 whole entry, looked up, the tested form may be a part): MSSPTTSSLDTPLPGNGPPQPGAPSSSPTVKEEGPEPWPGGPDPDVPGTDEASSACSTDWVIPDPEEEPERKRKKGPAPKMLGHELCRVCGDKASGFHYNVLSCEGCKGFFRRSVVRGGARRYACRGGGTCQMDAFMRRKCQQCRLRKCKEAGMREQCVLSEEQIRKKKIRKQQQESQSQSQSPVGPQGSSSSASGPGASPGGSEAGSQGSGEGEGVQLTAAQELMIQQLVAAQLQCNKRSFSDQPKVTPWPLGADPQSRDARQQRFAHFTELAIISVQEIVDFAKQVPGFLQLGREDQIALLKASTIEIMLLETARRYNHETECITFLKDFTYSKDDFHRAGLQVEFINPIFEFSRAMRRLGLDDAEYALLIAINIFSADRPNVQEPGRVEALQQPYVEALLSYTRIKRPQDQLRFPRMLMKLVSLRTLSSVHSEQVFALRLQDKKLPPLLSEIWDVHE
hcDAF12 conf = confirmation of H. contortus DAF-12 agonists; shares compounds with hcDAF12 agonist; HEK293 hcDAF-12 lit1-tk-luc reporter, luminescence; % of Δ7-dafachronic acid response; hit rate 61% among 3,400; AID 743032; activation, % at 6.8 µM;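 active = mean activation across triplicate tests above the threshold derived from the earlier primary screen, cut at about 5.5% in these data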
hgDAF12 conf = hgDAF-12 agonism, confirmation assay | AID 743050 | shares compounds with hgDAF-12 ag | activation, % at 6.8 µM | HEK293 GAL4-hgDAF12 luciferase reporter, agonist mode; percent of butyrate response | hit rate 80% among 3,300;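 active = mean activation over triplicate wells above the hit cutoff derived from the earlier primary screen, cut at about 11% in these data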
LXRb DAF12 ctr = counter-screen for DAF-12 agonists: agonists of human LXR-beta | shares compounds with hgDAF-12 ag | HEK293 Gal4-LXR luciferase reporter, 24 h | activation, % at 6.8 µM | 3,300 tested, under 10 active | AID 743051;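 active = mean activation of the triplicate above a set limit carried over from the primary screen, none filed active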
Each line names hits and unclear results; the compound was inactive in the other large screens (follow-up assays come after a bar, where shown). The list is not random: actives were taken first. Their share in the collection is about 4.6%.

COc1ccc(-c2coc3cc(OC)ccc3c2=O)cc1	DAX1 inh-1 5.8, hgDAF-12 ag 19 (no result: Wee1 stabilizer) | DAX1 inh confirm 12 | SF1 AF2mut Luc 7.0 | hgDAF12 conf 13 | LXRb DAF12 ctr inactive
N#Cc1ccccc1OCC(=O)Nc1ccc2c(c1)OCO2	DAX1 inh-1 5.9, hgDAF-12 ag 20.3 (no result: Wee1 stabilizer) | DAX1 inh confirm 6.5 | SF1 AF2mut Luc 4.0 | hgDAF12 conf 13.3 | LXRb DAF12 ctr inactive
O=C(NC1CCCCC1)c1ccc(-c2ccccc2F)o1	hcDAF12 agonist 10, DAX1 inh-1 8.7, hgDAF-12 ag 20, ssDAF12 agonist 2.0 (no result: Wee1 stabilizer) | DAX1 inh confirm 18 | SF1 AF2mut Luc 6.2 | LXR ag inactive | hcDAF12 conf 6.1 | hgDAF12 conf 19 | LXRb DAF12 ctr inactive
CN1C(=O)OC2(C)CCc3ccccc3C12C (configuration not stated)	none
O=S1(=O)C=C[C@H](COCc2ccccc2)N1	none (no result: Wee1 stabilizer, DAX1 inh-2)
CSCCC(=O)N1CCC(n2nccc2NC(=O)c2ccc3c(c2)OCO3)CC1	DAX1 inh-1 6.3, hgDAF-12 ag 23 (no result: Wee1 stabilizer) | DAX1 inh confirm 6.3 | SF1 AF2mut Luc 5.7 | hgDAF12 conf 16 | LXRb DAF12 ctr inactive
CC(=O)c1sc(NC(=O)c2ccc(Cn3cc(Br)cn3)o2)nc1C	none
O=C(Nc1ccc2c(c1)Cc1ccccc1-2)c1ccco1	hcDAF12 agonist 6.3, DAX1 inh-1 5.6, hgDAF-12 ag 16.7 | DAX1 inh confirm 16.5 | SF1 AF2mut Luc 10.3 | hgDAF12 conf 20.6 | LXRb DAF12 ctr inactive
COc1ccc(/C=C/c2nc3ccccc3n2Cc2ccc(OC)c(OC)c2)cc1	hcDAF12 agonist 7.7, DAX1 inh-1 5.9, hgDAF-12 ag 27, ssDAF12 agonist 0.9 | DAX1 inh confirm 19 | SF1 AF2mut Luc 6.8 | LXR ag inactive | hcDAF12 conf 8.6 | hgDAF12 conf 15 | LXRb DAF12 ctr inactive
O=C(CNC(=O)c1cccs1)Nc1ccc2c(c1)OCCO2	DAX1 inh-1 12, hgDAF-12 ag 17 (no result: Wee1 stabilizer) | DAX1 inh confirm 8.0 | SF1 AF2mut Luc 4.0 | hgDAF12 conf 16 | LXRb DAF12 ctr inactive
COc1ccc(Nc2ccc(C(=O)O)cc2[N+](=O)[O-])cc1	none
CCCCCN(C(=O)CCC(=O)OCc1ccc(C(C)(C)C)cc1)c1c(N)n(CCCC)c(=O)[nH]c1=O	none (no result: Wee1 stabilizer)
O=C(NC(=S)Nc1ccccc1Cl)c1cncc(Br)c1	none (no result: Wee1 stabilizer)
O=C(Nc1nc2ccccc2[nH]1)C1CCCC1	DAX1 inh-1 4.9, hgDAF-12 ag 14.8 | DAX1 inh confirm 6.5 | SF1 AF2mut Luc 5.7 | hgDAF12 conf 13.1 | LXRb DAF12 ctr inactive
COc1ccc(-c2[nH]ncc2CN2CCCO2)cc1F	none
CC1=CCC(C(=O)O)C(C(=O)Nc2ccc(-c3nc4ccc(C)cc4s3)cc2)C1 (configuration not stated)	hcDAF12 agonist 6.7, DAX1 inh-1 6.1, hgDAF-12 ag 13.5, ssDAF12 agonist 1.9 | DAX1 inh confirm inactive | SF1 AF2mut Luc inactive | LXR ag inactive | hcDAF12 conf inactive | hgDAF12 conf inactive | LXRb DAF12 ctr inactive
Cc1ccc(C(=O)NC2CCC(C)CC2)s1 (configuration not stated)	DAX1 inh-1 13.8, hgDAF-12 ag 19.5, ssDAF12 agonist 1.0 (no result: Wee1 stabilizer) | DAX1 inh confirm 15.4 | SF1 AF2mut Luc 6.6 | hgDAF12 conf 18.0 | LXRb DAF12 ctr inactive
CC1(C)Oc2cc3oc(=O)ccc3c3c2C2C1CCC(C)(O3)C2O (configuration not stated)	none (no result: Wee1 stabilizer, DAX1 inh-2)
COc1cc(/C=N/NC(=O)C(Cc2c[nH]c3ccccc23)NC(=O)OCC(C)C)cc([N+](=O)[O-])c1O (configuration not stated)	none
Fc1cccc(/C=N/Nc2ccc3ccccc3n2)c1	hcDAF12 agonist 11.6, DAX1 inh-1 6.7, hgDAF-12 ag 20.9, ssDAF12 agonist 1.7 | DAX1 inh confirm 16.3 | SF1 AF2mut Luc 6.6 | LXR ag inactive | hcDAF12 conf 11.4 | hgDAF12 conf 19.7 | LXRb DAF12 ctr inactive
CC(=O)Oc1ccc2c(=O)c(-c3ccccc3)coc2c1	DAX1 inh-1 5.9, hgDAF-12 ag 13 | DAX1 inh confirm 6.5 | SF1 AF2mut Luc 4.0 | hgDAF12 conf inactive | LXRb DAF12 ctr inactive
CCOC(=O)c1nc2ccccc2s1	hcDAF12 agonist 8.8, ssDAF12 agonist 1.4 | LXR ag inactive | hcDAF12 conf 9.3
C[C@H]1CN([C@@H](C)CO)C(=O)c2cc(C#CC3(O)CCCC3)cnc2O[C@H]1CN(C)C(=O)C1CC1	none (no result: Wee1 stabilizer)
COc1ccc(C(c2nnnn2C2CCCCC2)N2CCN(C/C=C/c3ccccc3)CC2)cc1 (configuration not stated)	none (no result: Wee1 stabilizer, DAX1 inh-2)
COC(=O)[C@@]12C[C@@H](CC(=O)N3CCCC3)C(=O)N(Cc3cccc4ccccc34)C1=CCC(C)(C)C2	none (no result: Wee1 stabilizer, DAX1 inh-2)
COc1ccc2c(c1OC)C(=O)N(c1cccc(C(F)(F)F)c1)C2	hcDAF12 agonist 5.7, DAX1 inh-1 5.1, hgDAF-12 ag 19 | DAX1 inh confirm 13 | SF1 AF2mut Luc 4.4 | hgDAF12 conf 15 | LXRb DAF12 ctr inactive
NC(CSC(c1ccccc1)(c1ccccc1)c1ccc2c(c1)OCO2)C(=O)O (configuration not stated)	none (no result: Wee1 stabilizer)
